Reference: PubChem BioAssay (Tox21)
Inconclusive results are not listed. Where a call stands in place of a potency, no number is given. More than one record can exist for a structure, and the calls need not agree. Calls of active or inactive are those of the source. Calls follow the shape of the dose curve; as a rule, active = well fitted inhibition curve with a large enough effect in the signal ratio in the repeat runs (not every such curve was filed as active); inconclusive = weak or mixed curves, or effect the other way; inactive = no such curve, though single readings can be large or run the other way; the % refers to the signal ratio.

Each compound was assayed against Estrogen receptor beta (Homo sapiens) (UniProt Q92731) (assay: qHTS assay to identify small molecule antagonists of the estrogen receptor beta (ER-beta) signaling pathway (AID 1259378)). Conditions: ER-beta-UAS-bla HEK293T, beta-lactamase FRET ratio, 16 h; series mostly up to 92.4 µM; activity, negative = inhibition: at the top concentration.
Estrogen receptor beta (Homo sapiens), sequence (Q92731 whole entry, looked up): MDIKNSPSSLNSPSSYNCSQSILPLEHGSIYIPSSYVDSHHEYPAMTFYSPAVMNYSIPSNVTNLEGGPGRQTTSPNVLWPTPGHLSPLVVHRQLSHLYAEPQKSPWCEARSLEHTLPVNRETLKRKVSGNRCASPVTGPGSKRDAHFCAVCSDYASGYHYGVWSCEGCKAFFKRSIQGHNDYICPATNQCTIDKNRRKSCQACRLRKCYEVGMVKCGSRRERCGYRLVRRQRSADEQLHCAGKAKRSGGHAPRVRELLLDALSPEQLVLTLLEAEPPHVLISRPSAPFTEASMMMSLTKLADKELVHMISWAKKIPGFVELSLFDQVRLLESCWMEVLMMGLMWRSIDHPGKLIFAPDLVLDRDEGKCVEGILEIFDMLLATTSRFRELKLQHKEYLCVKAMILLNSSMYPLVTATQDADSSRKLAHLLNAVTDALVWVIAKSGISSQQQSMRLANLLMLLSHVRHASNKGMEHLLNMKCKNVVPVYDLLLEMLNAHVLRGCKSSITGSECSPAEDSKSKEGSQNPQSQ
From the text: National Center for Advancing Translational Sciences [NCATS]
NIH Chemical Genomics Center [NCGC]
U.S. Environmental Protection Agency [EPA]
National Institutes of Environmental Health Sciences [NIEHS]
National Toxicology Program [NTP]
U.S. Food and Drug Administration [FDA]
Estrogen receptor (ER), a nuclear hormone receptor, plays an important role in development, metabolic homeostasis and reproduction. Two subtypes of ER, ER-alpha and ER-beta, have similar expression patterns with some uniqueness in both types. Endocrine disrupting chemicals (EDCs) and their interactions with steroid hormone receptors like ER causes disruption of normal endocrine function. To identify the compounds that inhibit ER signaling, an ER-beta-UAS-bla GripTite cell line (Life Technologies, Madison, WI, USA) containing a beta-lactamase reporter gene under the control of an UAS response element was used to screen Tox21 10K compound library.
Tox21 Assay Protocol Summary:
ER-beta-UAS-bla HEK293T cells were dispensed at 2,000 cells/4 uL of assay medium containing 2% charcoal stripped FBS per well into black wall/clear-bottom 1536-well plates using a Multidrop Combi (ThermoFisher Scientific, Waltham, MA) dispenser. After the assay plates were incubated at a 37C and 5% CO2 for 6 hr, 23 nL of compounds dissolved in DMSO, positive controls or DMSO only was transferred to the assay plate by a Pintool station (Kalypsys, San Diego, CA), followed by addition of 1 uL (1nM as final concentration) of 17-beta-estradiol (E2) in assay medium using a BioRAPTR FRD (Flying Reagent Dispenser, Aurora Discovery, San Diego, CA). The plates were incubated at 37C and 5% CO2 for 16 hr. Then 1 uL of LiveBLAzerTM B/G FRET substrate was added using a Flying Reagent Dispenser, the plates were incubated at room temperature for 2 hours, and fluorescence intensity was measured by an Envision plate reader (PerkinElmer, Shelton, CT).
Potency is read from the fitted curve at half-maximal effect.

SMILES | Potency | activity, negative = inhibition
Clc1ccccn1 | inactive | –
CC(C)CC(C)O (stereo not given) | inactive | –
C=C(C)[C@H]1CC=C(C)C(=O)C1 | inactive | –
CCCCCCCCCCN | inactive | –
CCCCCCCCCCCCCCCC(=O)OC(C)C | inactive | –
CC(=O)OCc1ccccc1 | inactive | –
O=c1[nH]cnc2[nH]ncc12 | 22.2 µM (active) and inactive | –
CCCCC(C=O)CC (stereo not given) | inactive | –
Nc1nc(N)nc(-c2ccccc2)n1 | – | -15.3% (inactive)
COc1ccc([N+](=O)[O-])cc1N | inactive | –
Brc1ccc(Br)c(Br)c1 | inactive | –
CCOC(=O)c1ccc(N)cc1 | inactive | –
CN(C)c1ccc(O)c2c1C[C@H]1C[C@H]3[C@H](N(C)C)C(=O)C(C(N)=O)=C(O)[C@@]3(O)C(=O)C1=C2O | – | -15.3% (inactive)
CC(CCl)OP(=O)(OC(C)CCl)OC(C)CCl (stereo not given) | inactive | –
C=C(C)C(=O)OCC(C)C | inactive | –
CCNc1ccccc1 | – | 0.804% (inactive)
O=C1c2ccccc2CCc2ccccc21 | inactive | –
O=C(O)c1ccc(S(=O)(=O)N(Cl)Cl)cc1 | inactive | –
CC(C)(C#N)c1cc(Cn2cncn2)cc(C(C)(C)C#N)c1 | inactive | –
O=C(O)/C=C/C(=O)O | inactive | –

SMILES | Potency | activity, negative = inhibition
CC(=O)CC(C)(C)O | inactive | –
CC(=O)OCCOC(C)=O | – | 2.14% (inactive)
CCc1ccccc1CC | inactive | –
C=CCc1ccc(OC)c(OC)c1 | inactive | –
OCc1cccc(Oc2ccccc2)c1 | – | -10.7% (inactive)
CNC(=S)N(C)C | inactive | –
CN(C)CCOC(=O)COc1ccc(Cl)cc1 | inactive | –
COc1ccccc1OCC(O)CO (stereo not given) | inactive | –
Nc1ccc(Cl)c(N)c1 | – | -25.6% (inactive)
CC(C)CC(=O)CC(C)CC(C)C (stereo not given) | inactive | –
CCCCCC(=O)O | inactive | –
CC(=O)OC1CC(C)OC(C)O1 (stereo not given) | inactive | –
O=C(O)Cn1c(=O)n(Cc2ccc(Br)cc2F)c(=O)c2ccc(Cl)cc21 | inactive | –
Cc1ccc([N+](=O)[O-])cc1S(=O)(=O)O | inactive | –
c1ccc2c(c1)Cc1ccccc1-2 | – | 13.3% (inactive)
CCOCCOCCOCCO | inactive | –
CC(=O)OCc1ccco1 | – | 9.4% (inactive)
Cc1ccc(C(C)C)c(O)c1 | – | -0.494% (inactive)
CSc1ccc(Cl)cc1 | – | 5.38% (inactive)
CN(C)c1ccc(Cc2ccc(N(C)C)cc2)cc1 | – | 2.06% (inactive)
